The results in this text go back to PubChem BioAssay.

Active and inactive are the calls of the source.

Assay [1] has as its system PRMT1 (protein arginine N-methyltransferase 1). Nature of the assay: PRMT1 binders on small-molecule microarrays, primary screen, biochemical, small-molecule microarray, 635 nm fluorescence (AID 1088).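 Also: binding of Prmt1 protein to compounds spotted on small-molecule microarray slides.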 The note with it: small-molecule microarray binding, higher = more signal.
The nature of assay [2]: yeast growth modulation, basal conditions, primary screen, YJM789 clinical isolate, OD600, 24 h (AID 1089).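 Also: growth of clinical yeast isolate S. cerevisiae YJM 789 seeded 1000 cells per well; test concentration not given here.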 The note with it: S. cerevisiae YJM789 growth, higher = more signal, called active from +8 up or from −8 down.
Assay [3] can be described thus: fission yeast growth modulation, primary screen, strain 972, OD600, 24 h, no modulator (AID 1090).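 Also: basal condition with compound alone and no growth modifier present; test concentration not given here.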 The note with it: S. pombe 972 growth, higher = more signal, called active from +8 up or from −8 down.
Assay [4] can be described thus: S. cerevisiae growth modulation with rapamycin, primary screen, strain BY4716, OD600, 96 h (AID 1091). Also: test concentration not given here. The note with it: higher = more signal, called active from +8 up or from −8 down.
Assay [5] has as its target Torsin-1A-interacting protein 2 (Homo sapiens) (UniProt Q8NFQ8). Briefly: LULL1 binders on small-molecule microarray, primary screen, cell lysate, human LULL1 lysate, 635/667 nm fluorescence (AID 1092).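 Also: probe is lysate of COS7 cells overexpressing human LULL1; score merges per-feature 667 nm fluorescence with signal-to-noise.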 The settings on record: hLULL1 lysate binding, 635 nm fluorescence, higher = more signal.
Assay [6] can be described thus: E. coli growth modulation, two-sided OD650, primary screen, E. coli filamentation project, strain DRC41, 24 h (AID 1093).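 Also: MC1000 strain lacking acrAB efflux and sulA so SOS filamentation is blocked; test concentration not given here.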 The settings on record: OD650, 24 h, higher = more signal, called active from +8 up or from −8 down.
Assay [7] is described as follows: small-molecule microarray binders of probe aLefty2, primary screen, biochemical, biotinylated probe, 635/667 nm fluorescence (AID 1094).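 Also: score merges spot fluorescence near 667 nm with spot signal-to-noise ratio.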 The note with it: higher = more signal.
The test system of assay [8] is Noggin (protein binding on small-molecule microarray). Nature of the assay: Noggin binders on small-molecule microarray, primary screen, biochemical, 635/667 nm fluorescence (AID 1095).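 Also: score merges 667 nm feature fluorescence with signal to noise over triplicate slides.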 The settings on record: 635 nm fluorescence, higher = more signal.
The target in assay [9] is Neurogenic locus notch homolog protein 3 (Homo sapiens) (UniProt Q9UM47). Briefly: NOTCH3 binders on small-molecule microarray, primary screen, biochemical, 635/667 nm fluorescence (AID 1096). The settings on record: NOTCH3 binding, 635 nm fluorescence, higher = more signal.
Neurogenic locus notch homolog protein 3 (Homo sapiens), sequence (Q9UM47 whole entry, looked up): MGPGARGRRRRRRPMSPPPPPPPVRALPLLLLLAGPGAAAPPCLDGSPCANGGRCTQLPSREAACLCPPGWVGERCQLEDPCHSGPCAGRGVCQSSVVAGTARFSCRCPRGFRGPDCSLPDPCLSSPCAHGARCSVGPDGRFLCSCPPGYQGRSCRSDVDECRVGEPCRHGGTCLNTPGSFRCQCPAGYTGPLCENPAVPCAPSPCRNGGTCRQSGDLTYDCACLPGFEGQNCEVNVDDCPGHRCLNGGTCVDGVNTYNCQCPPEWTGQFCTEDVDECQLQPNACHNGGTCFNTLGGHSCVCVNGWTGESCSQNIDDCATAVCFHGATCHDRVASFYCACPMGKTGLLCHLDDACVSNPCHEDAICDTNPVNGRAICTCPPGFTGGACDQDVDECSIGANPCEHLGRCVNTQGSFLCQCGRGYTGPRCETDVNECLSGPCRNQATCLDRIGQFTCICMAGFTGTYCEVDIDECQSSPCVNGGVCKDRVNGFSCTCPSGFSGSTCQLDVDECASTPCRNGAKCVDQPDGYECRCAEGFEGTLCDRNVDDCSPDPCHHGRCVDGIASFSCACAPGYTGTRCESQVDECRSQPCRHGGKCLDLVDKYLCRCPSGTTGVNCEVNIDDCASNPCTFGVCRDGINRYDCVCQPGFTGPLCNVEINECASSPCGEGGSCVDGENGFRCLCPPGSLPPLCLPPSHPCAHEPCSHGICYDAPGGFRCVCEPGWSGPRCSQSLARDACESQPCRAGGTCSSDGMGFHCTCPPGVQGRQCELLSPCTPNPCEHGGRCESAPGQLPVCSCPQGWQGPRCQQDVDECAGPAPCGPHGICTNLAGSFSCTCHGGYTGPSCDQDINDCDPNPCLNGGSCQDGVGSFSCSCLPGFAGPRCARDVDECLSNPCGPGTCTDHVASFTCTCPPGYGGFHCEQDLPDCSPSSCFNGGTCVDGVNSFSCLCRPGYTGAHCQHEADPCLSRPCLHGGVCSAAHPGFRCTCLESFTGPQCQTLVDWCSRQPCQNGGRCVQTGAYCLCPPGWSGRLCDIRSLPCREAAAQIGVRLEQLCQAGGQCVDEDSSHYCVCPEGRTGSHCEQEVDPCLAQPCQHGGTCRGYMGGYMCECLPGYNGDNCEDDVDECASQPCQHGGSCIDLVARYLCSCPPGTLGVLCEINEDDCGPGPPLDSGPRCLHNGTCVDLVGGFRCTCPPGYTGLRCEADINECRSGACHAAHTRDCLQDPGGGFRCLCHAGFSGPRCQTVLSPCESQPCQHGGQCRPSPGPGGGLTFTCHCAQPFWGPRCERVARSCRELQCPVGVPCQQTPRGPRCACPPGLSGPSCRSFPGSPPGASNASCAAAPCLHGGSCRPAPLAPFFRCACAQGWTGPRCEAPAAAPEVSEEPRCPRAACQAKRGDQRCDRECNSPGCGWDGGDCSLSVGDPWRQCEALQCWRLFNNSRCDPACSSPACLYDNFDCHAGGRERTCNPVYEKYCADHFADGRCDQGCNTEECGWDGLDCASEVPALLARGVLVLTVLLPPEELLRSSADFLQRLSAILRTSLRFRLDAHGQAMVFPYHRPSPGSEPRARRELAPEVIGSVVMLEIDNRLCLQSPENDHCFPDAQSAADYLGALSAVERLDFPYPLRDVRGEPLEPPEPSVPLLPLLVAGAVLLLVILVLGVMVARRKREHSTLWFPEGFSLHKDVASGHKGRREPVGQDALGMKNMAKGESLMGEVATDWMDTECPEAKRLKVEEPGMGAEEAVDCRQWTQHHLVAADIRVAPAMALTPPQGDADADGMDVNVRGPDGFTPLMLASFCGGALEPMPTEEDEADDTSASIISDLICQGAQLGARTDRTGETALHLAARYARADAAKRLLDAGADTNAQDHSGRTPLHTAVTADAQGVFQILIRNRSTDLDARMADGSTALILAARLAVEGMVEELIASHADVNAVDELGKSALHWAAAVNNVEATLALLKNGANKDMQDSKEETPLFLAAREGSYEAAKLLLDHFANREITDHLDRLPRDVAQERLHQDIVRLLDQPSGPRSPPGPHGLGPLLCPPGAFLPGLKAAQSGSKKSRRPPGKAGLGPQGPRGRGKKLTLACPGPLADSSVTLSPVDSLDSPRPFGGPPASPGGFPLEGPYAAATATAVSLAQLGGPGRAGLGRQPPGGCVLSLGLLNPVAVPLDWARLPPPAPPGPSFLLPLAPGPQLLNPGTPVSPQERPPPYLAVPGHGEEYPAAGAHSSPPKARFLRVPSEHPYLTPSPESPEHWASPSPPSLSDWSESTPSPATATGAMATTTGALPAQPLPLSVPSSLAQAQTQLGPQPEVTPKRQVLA
A short description of assay [10]: small-molecule microarray binders of probe aEGFR, primary screen, biochemical, biotinylated probe, 635/667 nm fluorescence (AID 1097).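 Also: probe is a biotinylated anti-EGFR antibody binding compounds printed on slides; score combines fluorescence near 667 nm and signal to noise of each spot.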 The settings on record: higher = more signal.

Torsin-1A-interacting protein 2 (Homo sapiens), sequence (Q8NFQ8 whole entry, looked up): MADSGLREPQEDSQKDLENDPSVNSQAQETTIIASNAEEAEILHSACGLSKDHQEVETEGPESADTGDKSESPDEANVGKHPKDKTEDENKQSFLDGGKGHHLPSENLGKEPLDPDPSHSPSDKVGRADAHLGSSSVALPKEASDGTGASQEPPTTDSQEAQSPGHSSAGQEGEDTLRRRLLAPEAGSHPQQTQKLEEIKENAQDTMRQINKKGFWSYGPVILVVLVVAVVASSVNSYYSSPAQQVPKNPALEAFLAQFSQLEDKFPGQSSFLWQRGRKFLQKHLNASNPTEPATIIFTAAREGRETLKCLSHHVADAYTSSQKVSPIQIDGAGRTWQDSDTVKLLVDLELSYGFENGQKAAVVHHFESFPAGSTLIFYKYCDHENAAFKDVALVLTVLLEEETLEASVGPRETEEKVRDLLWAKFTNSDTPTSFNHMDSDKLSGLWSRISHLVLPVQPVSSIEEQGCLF

As for `CCCNC(=O)[C@@H]1c2ccccc2C(=O)N(Cc2ccc(OC(F)(F)F)cc2)[C@H]1c1ccc(CO)cc1`, the composite z-score is 0.428 in assay [1]; 2.12 in assay [5]; 0.0286 in assay [7]; -0.0211 in [8]; 0.0529 in assay [9]; -0.0316 in [10]. Moreover, the z-score in assay [2] was 0.645 (inactive); in [3], 0.0302 (inactive); in assay [4], -0.174 (inactive); in assay [6], 0.937 (inactive).

For the molecule `CC1CC/C=C\[C@H]2OC34C=CCN(c5ccc(Cl)cc5)C(=O)[C@H]3N(C(C)CO)C(=O)[C@]4(C)C2C(=O)O1` (stereo not given in full), the composite z-score in assay [1] was -0.678; in [5], -1.05; in [7], -0.0099; in assay [8], -0.603; in assay [9], -0.984; in assay [10], -0.173. Besides, the z-score in [2] is -0.0407 (inactive); in [3], -0.738 (inactive); in [4], 0.334 (inactive); in assay [6] it was 0.108 (inactive).

With `CN(C)C(=O)[C@]1(Cc2ccccc2CN=[N+]=[N-])N=C(c2ccc(OCCCO)cc2)O[C@@H]1c1ccccc1`, the composite z-score in assay [1] is 1.57; in assay [5], 3.29; in [7], -0.0352; in assay [8], 0.104; in [9], 0.439; in [10] it was 0.0958. Moreover, the z-score was -0.545 (inactive) in [2], -1.07 (inactive) in assay [3], 20.8 (active) in assay [4] and -0.915 (inactive) in assay [6].

With `COc1ccc([Si](C)(C)[C@@H]2[C@@H](CC(=O)N3CCC[C@H]3CO)O[C@]3(C(=O)N(Cc4cccc(N5C(=O)COc6ccccc65)c4)c4ccccc43)[C@H]2C)cc1`, the composite z-score in assay [1] is 1.57; in assay [5], 1.77; in assay [7] it was -0.0198; in [8], 0.942; in assay [9], 0.757; in [10] it was -0.165. Moreover, the z-score in [2] was -2.24 (inactive); in assay [3], -0.185 (inactive); in assay [4], -0.278 (inactive); in assay [6], 0.222 (inactive).

For the molecule `COc1ccc([Si](C)(C)[C@@H]2[C@@H](CCO)O[C@]3(C(=O)N(Cc4ccccc4)c4ccc(NC(=O)[C@H](C)O)cc43)[C@H]2C)cc1`, the composite z-score in [1] is 1.54; in assay [5], 2; in [7], -0.0766; in [8], 1.25; in assay [9] it was 1.05; in assay [10], -0.067. Further, the z-score was 2.85 (inactive) in assay [2], 0.386 (inactive) in [3], 7.41 (inactive) in [4] and 0.655 (inactive) in assay [6].

As for `C=CCNC(=O)[C@H]1[C@@H]2C(=O)O[C@@H](c3ccccc3)[C@@H](c3ccccc3)N2[C@@H](c2ccccc2OCCO)[C@]12C(=O)N(C(=O)OCCOC)c1ccc(C#CC3(O)CCCCCC3)cc12`, the composite z-score is 1.56 in assay [1]; 3.1 in assay [5]; -0.0499 in [7]; 0.592 in [8]; 0.759 in assay [9]; -0.0455 in [10]. Moreover, the z-score in assay [2] is -0.22 (inactive); in [3], -0.444 (inactive); in assay [4], 4.93 (inactive); in [6] it was 1.31 (inactive).

For the molecule `COC(=O)C1=CC(CCCO)=CC(c2cccs2)N(C)C=C1C(=O)OC` (stereo not given), the composite z-score is 0.0782 in assay [1]; 1.6 in [5]; 0.0099 in assay [7]; -0.561 in assay [8]; 0.275 in assay [9]; -0.0034 in assay [10]. Also, the z-score in assay [2] was 0.112 (inactive); in [3] it was 0.009 (inactive); in assay [4] it was 0.241 (inactive); in assay [6] it was 0.39 (inactive).
